# Reference: the supplement of paper PMC4466140
# B1: unnamed (peptide)
# chain: VYTRTAFQIPGDDKI
# B2: unnamed (peptide)
# chain: NNFYRPLLRSVLVLL
# Legend:
# Assay in all cases: SPOT peptide array binding signal intensity (averaged, normalized) (arbitrary units (background-subtracted, floor 0; scale differs between SH3 domains)); higher = stronger binding of the SH3 domain to the peptide
# AgAbp1 = molecular target: AgAbp1
# Outline: (§1)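 E. coli BL21(DE3) was used to express GST-fused SH3 domains from four yeast species, which were then purified on glutathione Sepharose. These were incubated at 10 μg/ml in TBS-based blocking buffer overnight at 4°C on cellulose membranes carrying synthetic 15-mer peptides, in which cysteines were replaced by serines. Binding signal is the replicate average of normalized, background-subtracted spot intensity, in arbitrary units that differ between domains.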
# AgBbc1 = molecular target: AgBbc1
# Outline: as §1
# AgBem1-D1 = molecular target: AgBem1-D1
# Outline: as §1
# AgBzz1-D1 = molecular target: AgBzz1-D1
# Outline: as §1
# AgBzz1-D2 = molecular target: AgBzz1-D2
# Outline: as §1
# AgCyk3 = molecular target: AgCyk3
# Outline: as §1
# AgFus1 = molecular target: AgFus1
# Outline: as §1
# AgHof1 = molecular target: AgHof1
# Outline: as §1
# AgHse1 = molecular target: AgHse1
# Outline: as §1
# AgLsb1 = molecular target: AgLsb1
# Outline: as §1
# AgLsb4 = molecular target: AgLsb4
# Outline: as §1
# AgMyo5 = molecular target: AgMyo5
# Outline: as §1
# AgNbp2 = molecular target: AgNbp2
# Outline: as §1
# AgRvs167 = molecular target: AgRvs167
# Outline: as §1
# AgSho1 = molecular target: AgSho1
# Outline: as §1
# AgSla1-D1-D2 = molecular target: AgSla1-D1-D2
# Outline: as §1
# AgSla1-D3 = molecular target: AgSla1-D3
# Outline: as §1
# CaAbp1-D1 = molecular target: CaAbp1-D1
# Outline: as §1
# CaAbp1-D2 = molecular target: CaAbp1-D2
# Outline: as §1
# CaBbc1 = molecular target: CaBbc1
# Outline: as §1
# CaBem1-D1 = molecular target: CaBem1-D1
# Outline: as §1
# CaBzz1-D1 = molecular target: CaBzz1-D1
# Outline: as §1
# CaBzz1-D2 = molecular target: CaBzz1-D2
# Outline: as §1
# CaCyk3 = molecular target: CaCyk3
# Outline: as §1
# CaFus1 = molecular target: CaFus1
# Outline: as §1
# CaHof1 = molecular target: CaHof1
# Outline: as §1
# CaHse1 = molecular target: CaHse1
# Outline: as §1
# CaLsb1 = molecular target: CaLsb1
# Outline: as §1
# CaLsb4 = molecular target: CaLsb4
# Outline: as §1
# CaMyo5 = molecular target: CaMyo5
# Outline: as §1
# CaNbp2 = molecular target: CaNbp2
# Outline: as §1
# CaRvs167 = molecular target: CaRvs167
# Outline: as §1
# CaRvs167-3 = molecular target: CaRvs167-3
# Outline: as §1
# CaSho1 = molecular target: CaSho1
# Outline: as §1
# CaSla1-D1-D2 = molecular target: CaSla1-D1-D2
# Outline: as §1
# CaSla1-D3 = molecular target: CaSla1-D3
# Outline: as §1
# ScAbp1 = molecular target: ScAbp1
# Outline: as §1
# ScBbc1 = molecular target: ScBbc1
# Outline: as §1
# ScBem1-D1 = molecular target: ScBem1-D1
# Outline: as §1
# ScBzz1-D1 = molecular target: ScBzz1-D1
# Outline: as §1
# ScBzz1-D2 = molecular target: ScBzz1-D2
# Outline: as §1
# ScCyk3 = molecular target: ScCyk3
# Outline: as §1
# ScFus1 = molecular target: ScFus1
# Outline: as §1
# ScHof1 = molecular target: ScHof1
# Outline: as §1
# ScHse1 = molecular target: ScHse1
# Outline: as §1
# ScLsb1 = molecular target: ScLsb1
# Outline: as §1
# ScLsb2 = molecular target: ScLsb2
# Outline: as §1
# ScLsb3 = molecular target: ScLsb3
# Outline: as §1
# ScLsb4 = molecular target: ScLsb4
# Outline: as §1
# ScMyo3 = molecular target: ScMyo3
# Outline: as §1
# ScMyo5 = molecular target: ScMyo5
# Outline: as §1
# ScNbp2 = molecular target: ScNbp2
# Outline: as §1
# ScPex13 = molecular target: ScPex13
# Outline: as §1
# ScRvs167 = molecular target: ScRvs167
# Outline: as §1
# ScSho1 = molecular target: ScSho1
# Outline: as §1
# ScSla1-D1-D2 = molecular target: ScSla1-D1-D2
# Outline: as §1
# ScSla1-D3 = molecular target: ScSla1-D3
# Outline: as §1
# SpAbp1-D1 = molecular target: SpAbp1-D1
# Outline: as §1
# SpBbc1 = molecular target: SpBbc1
# Outline: as §1
# SpBzz1-D1 = molecular target: SpBzz1-D1
# Outline: as §1
# SpBzz1-D2 = molecular target: SpBzz1-D2
# Outline: as §1
# SpCyk3 = molecular target: SpCyk3
# Outline: as §1
# SpHof1 = molecular target: SpHof1
# Outline: as §1
# SpHof1-2 = molecular target: SpHof1-2
# Outline: as §1
# SpHof1-3 = molecular target: SpHof1-3
# Outline: as §1
# SpHse1 = molecular target: SpHse1
# Outline: as §1
# SpLsb1 = molecular target: SpLsb1
# Outline: as §1
# SpLsb4 = molecular target: SpLsb4
# Outline: as §1
# SpMyo1 = molecular target: SpMyo1
# Outline: as §1
# SpNbp2 = molecular target: SpNbp2
# Outline: as §1
# SpPex13 = molecular target: SpPex13
# Outline: as §1
# SpRvs167 = molecular target: SpRvs167
# Outline: as §1
# SpSla1-D1-D2 = molecular target: SpSla1-D1-D2
# Outline: as §1
# SpSla1-D3 = molecular target: SpSla1-D3
# Outline: as §1
binder,measurement,setting,value
B1,SPOT peptide array binding signal intensity,AgAbp1,≤ 0
same,SPOT peptide array binding signal intensity,AgBbc1,≤ 0
same,SPOT peptide array binding signal intensity,AgBem1-D1,≤ 0
same,SPOT peptide array binding signal intensity,AgBzz1-D1,29
same,SPOT peptide array binding signal intensity,AgBzz1-D2,20
same,SPOT peptide array binding signal intensity,AgCyk3,0.5
same,SPOT peptide array binding signal intensity,AgFus1,≤ 0
same,SPOT peptide array binding signal intensity,AgHof1,10
same,SPOT peptide array binding signal intensity,AgHse1,≤ 0
same,SPOT peptide array binding signal intensity,AgLsb1,474
same,SPOT peptide array binding signal intensity,AgLsb4,≤ 0
same,SPOT peptide array binding signal intensity,AgMyo5,≤ 0
same,SPOT peptide array binding signal intensity,AgNbp2,≤ 0
same,SPOT peptide array binding signal intensity,AgRvs167,0.333
same,SPOT peptide array binding signal intensity,AgSho1,≤ 0
same,SPOT peptide array binding signal intensity,AgSla1-D1-D2,≤ 0
same,SPOT peptide array binding signal intensity,AgSla1-D3,≤ 0
same,SPOT peptide array binding signal intensity,CaAbp1-D1,≤ 0
same,SPOT peptide array binding signal intensity,CaAbp1-D2,≤ 0
same,SPOT peptide array binding signal intensity,CaBbc1,3
same,SPOT peptide array binding signal intensity,CaBem1-D1,≤ 0
same,SPOT peptide array binding signal intensity,CaBzz1-D1,83.5
same,SPOT peptide array binding signal intensity,CaBzz1-D2,26
same,SPOT peptide array binding signal intensity,CaCyk3,≤ 0
same,SPOT peptide array binding signal intensity,CaFus1,≤ 0
same,SPOT peptide array binding signal intensity,CaHof1,≤ 0
same,SPOT peptide array binding signal intensity,CaHse1,≤ 0
same,SPOT peptide array binding signal intensity,CaLsb1,184
same,SPOT peptide array binding signal intensity,CaLsb4,≤ 0
same,SPOT peptide array binding signal intensity,CaMyo5,≤ 0
same,SPOT peptide array binding signal intensity,CaNbp2,≤ 0
same,SPOT peptide array binding signal intensity,CaRvs167,0.833
same,SPOT peptide array binding signal intensity,CaRvs167-3,3.25
same,SPOT peptide array binding signal intensity,CaSho1,≤ 0
same,SPOT peptide array binding signal intensity,CaSla1-D1-D2,≤ 0
same,SPOT peptide array binding signal intensity,CaSla1-D3,0.5
same,SPOT peptide array binding signal intensity,ScAbp1,≤ 0
same,SPOT peptide array binding signal intensity,ScBbc1,≤ 0
same,SPOT peptide array binding signal intensity,ScBem1-D1,8
same,SPOT peptide array binding signal intensity,ScBzz1-D1,17.5
same,SPOT peptide array binding signal intensity,ScBzz1-D2,22.5
same,SPOT peptide array binding signal intensity,ScCyk3,≤ 0
same,SPOT peptide array binding signal intensity,ScFus1,≤ 0
same,SPOT peptide array binding signal intensity,ScHof1,≤ 0
same,SPOT peptide array binding signal intensity,ScHse1,≤ 0
same,SPOT peptide array binding signal intensity,ScLsb1,601
same,SPOT peptide array binding signal intensity,ScLsb2,895
same,SPOT peptide array binding signal intensity,ScLsb3,≤ 0
same,SPOT peptide array binding signal intensity,ScLsb4,≤ 0
same,SPOT peptide array binding signal intensity,ScMyo3,0.5
same,SPOT peptide array binding signal intensity,ScMyo5,≤ 0
same,SPOT peptide array binding signal intensity,ScNbp2,≤ 0
same,SPOT peptide array binding signal intensity,ScPex13,≤ 0
same,SPOT peptide array binding signal intensity,ScRvs167,1.83
same,SPOT peptide array binding signal intensity,ScSho1,≤ 0
same,SPOT peptide array binding signal intensity,ScSla1-D1-D2,≤ 0
same,SPOT peptide array binding signal intensity,ScSla1-D3,10.5
same,SPOT peptide array binding signal intensity,SpAbp1-D1,1
same,SPOT peptide array binding signal intensity,SpBbc1,≤ 0
same,SPOT peptide array binding signal intensity,SpBzz1-D1,75.5
same,SPOT peptide array binding signal intensity,SpBzz1-D2,≤ 0
same,SPOT peptide array binding signal intensity,SpCyk3,≤ 0
same,SPOT peptide array binding signal intensity,SpHof1,≤ 0
same,SPOT peptide array binding signal intensity,SpHof1-2,≤ 0
same,SPOT peptide array binding signal intensity,SpHof1-3,≤ 0
same,SPOT peptide array binding signal intensity,SpHse1,≤ 0
same,SPOT peptide array binding signal intensity,SpLsb1,68.5
same,SPOT peptide array binding signal intensity,SpLsb4,≤ 0
same,SPOT peptide array binding signal intensity,SpMyo1,3.5
same,SPOT peptide array binding signal intensity,SpNbp2,7
same,SPOT peptide array binding signal intensity,SpPex13,≤ 0
same,SPOT peptide array binding signal intensity,SpRvs167,0.333
same,SPOT peptide array binding signal intensity,SpSla1-D1-D2,2
same,SPOT peptide array binding signal intensity,SpSla1-D3,≤ 0
B2,SPOT peptide array binding signal intensity,CaNbp2,72.5
same,SPOT peptide array binding signal intensity,CaRvs167,3
same,SPOT peptide array binding signal intensity,CaRvs167-3,1
same,SPOT peptide array binding signal intensity,CaSho1,80
same,SPOT peptide array binding signal intensity,CaSla1-D1-D2,≤ 0
same,SPOT peptide array binding signal intensity,CaSla1-D3,≤ 0
same,SPOT peptide array binding signal intensity,ScAbp1,≤ 0
same,SPOT peptide array binding signal intensity,ScBbc1,0.75
same,SPOT peptide array binding signal intensity,ScBem1-D1,4
same,SPOT peptide array binding signal intensity,ScBzz1-D1,19
same,SPOT peptide array binding signal intensity,ScBzz1-D2,6
same,SPOT peptide array binding signal intensity,ScCyk3,57.5
same,SPOT peptide array binding signal intensity,ScFus1,238
same,SPOT peptide array binding signal intensity,ScHof1,1
same,SPOT peptide array binding signal intensity,ScHse1,1040
same,SPOT peptide array binding signal intensity,ScLsb1,0.5
same,SPOT peptide array binding signal intensity,ScLsb2,1
same,SPOT peptide array binding signal intensity,ScLsb3,0.5
same,SPOT peptide array binding signal intensity,ScLsb4,≤ 0
same,SPOT peptide array binding signal intensity,ScMyo3,≤ 0
same,SPOT peptide array binding signal intensity,ScMyo5,≤ 0
same,SPOT peptide array binding signal intensity,ScNbp2,13
same,SPOT peptide array binding signal intensity,ScPex13,0.25
same,SPOT peptide array binding signal intensity,ScRvs167,2.33
same,SPOT peptide array binding signal intensity,ScSho1,350
same,SPOT peptide array binding signal intensity,ScSla1-D1-D2,≤ 0
same,SPOT peptide array binding signal intensity,ScSla1-D3,0.5
same,SPOT peptide array binding signal intensity,SpAbp1-D1,≤ 0
same,SPOT peptide array binding signal intensity,SpBbc1,≤ 0
same,SPOT peptide array binding signal intensity,SpBzz1-D1,8
same,SPOT peptide array binding signal intensity,SpBzz1-D2,0.5
same,SPOT peptide array binding signal intensity,SpCyk3,6.5
same,SPOT peptide array binding signal intensity,SpHof1,3
same,SPOT peptide array binding signal intensity,SpHof1-2,4
same,SPOT peptide array binding signal intensity,SpHof1-3,366
same,SPOT peptide array binding signal intensity,SpHse1,1050
same,SPOT peptide array binding signal intensity,SpLsb1,≤ 0
same,SPOT peptide array binding signal intensity,SpLsb4,≤ 0
same,SPOT peptide array binding signal intensity,SpMyo1,≤ 0
same,SPOT peptide array binding signal intensity,SpNbp2,0.5
same,SPOT peptide array binding signal intensity,SpPex13,5.5
same,SPOT peptide array binding signal intensity,SpRvs167,0.667
same,SPOT peptide array binding signal intensity,SpSla1-D1-D2,4
same,SPOT peptide array binding signal intensity,SpSla1-D3,≤ 0
